In the library only some 18% were active in any assay of this set; here they are far more common.
DT40 TDP1 CPT – DT40-hTDP1 cell growth loss with CPT; chicken DT40 Tdp1-/-;hTDP1 cells + 20 nM CPT, ATP luminescence, 48 h; Potency, µM (highest dose often 46.2 µM), usual class: inhibitors; 12% of 420,000 active; note: nearly all actives have a fitted effect of over 55% in size
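Chicken DT40 Tdp1-/- cells stably complemented with human TDP1 were seeded at 400 cells/well in medium containing 20 nM camptothecin, exposed to pin-transferred compounds, and grown at 37 °C for at least 48 hr. Viability was read as ATP luminescence.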
RORg inh – blocks mouse ROR gamma transcriptional activity. P51450. Drosophila S2 Gal4-RORgamma UAS-luciferase reporter, 20 h. Potency, µM (titrated, usually from 53.6 µM), usual class: inhibitors. 5.4% of 310,000 active; note: nearly all actives have a fitted effect of over 60% in size
Target sequence (P51450 whole entry, looked up, the tested form may be a part): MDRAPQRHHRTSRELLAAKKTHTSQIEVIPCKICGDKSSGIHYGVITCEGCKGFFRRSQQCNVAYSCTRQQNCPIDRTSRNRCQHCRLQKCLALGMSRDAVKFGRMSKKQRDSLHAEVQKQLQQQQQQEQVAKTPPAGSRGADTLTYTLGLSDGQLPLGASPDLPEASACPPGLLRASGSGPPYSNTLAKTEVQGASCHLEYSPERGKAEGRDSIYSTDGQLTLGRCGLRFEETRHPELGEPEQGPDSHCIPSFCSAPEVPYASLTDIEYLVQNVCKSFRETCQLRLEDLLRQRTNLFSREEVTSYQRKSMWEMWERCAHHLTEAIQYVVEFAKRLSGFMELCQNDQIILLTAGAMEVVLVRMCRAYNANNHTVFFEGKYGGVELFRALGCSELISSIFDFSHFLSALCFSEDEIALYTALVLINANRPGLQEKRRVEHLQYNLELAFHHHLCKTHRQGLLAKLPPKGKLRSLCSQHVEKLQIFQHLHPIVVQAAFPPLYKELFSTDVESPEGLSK
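Read-out: Photinus luciferase luminescence; inhibitors lower reporter signal. Insect Schneider cells with Gal4-ROR gamma fusion under metallothionein promoter, UAS reporter; 700 uM final copper sulfate induction, 20 hr, ambient temperature.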
VP16 counter – inhibits Gal4-VP16 luciferase reporter, ROR gamma counter-screen; AID 2546; Drosophila S2 Gal4-VP16 UAS-luciferase, luminescence, 20 h; 3.5% of 310,000 active; Potency, µM (doses to about 53.6 µM), actives largely listed as inhibitors;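 note: Gal4-VP16 expression switched on by copper sulfate through the metallothionein promoter; nearly all actives have a fitted effect of over 50% in size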
IL-1B inflam inh – inhibitors of inflammasome signaling (IL-1 beta secretion) | THP-1 LPS/ATP IL-1B secretion, AlphaLISA, 16 h; stronger effect = lower value | activity change, % at 57.5 µM | 4.7% of 360,000 active | AID 743279; in the data active = activity change below about -50%; inconclusive = mostly about -30% to -49%
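THP-1 cells pretreated 1 hr with compounds (up to 57.5 uM final), then stimulated with LPS (250 ng/mL final) plus ATP (1.25 mM final); secreted IL-1B measured by AlphaLISA after 16 hr, decreased signal indicating inhibition.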
DT40 TDP1 no CPT – qHTS for Inhibitors of human tyrosyl-DNA phosphodiesterase 1 (TDP1): qHTS in cells in absence of CPT; DT40 Tdp1-/- hTDP1 cells, no CPT, ATP luminescence, 48 h; Potency, µM (doses to about 46.2 µM), usual class: inhibitors; 15% of 420,000 active; AID 686978, 2013; note: nearly all actives have a fitted effect of over 55% in size
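Compound effects on proliferation are scored in DT40 Tdp1-/-;hTDP1 cells in the absence of CPT. ATP levels (CellTiter-Glo luminescence) are recorded after a ≥48 hr, 37 °C incubation.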
LDHA block – blocks human lactate dehydrogenase A. purified LDHA, NADH/diaphorase-resazurin fluorescence; stronger effect = lower value. activity change, % (values are at about 110 or 230 µM). 0.15% of 480,000 active; in the data active = activity change below about -30%; inconclusive = mostly about -25% to -30%
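LDH5 2 nM; NADH 0.06 mM, pyruvate 0.2 mM; 200 mM Tris pH 7.4, EDTA, Tween-20; 5 min RT. Detection: diaphorase 0.133 mg/mL + resazurin 37 µM, fluorescence ex540/em590 at 0 and 20 min; normalized to enzyme-free and DMSO wells.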
A number is an active result; i = inactive; ? = inconclusive; nt = no result shown; [ ] = dose if it differs, or a comment. Unless noted, calls come from the whole dose curve; as a rule, active = well fitted curve in the direction sought with a large enough effect; inconclusive = small, poorly fitted or top-dose-only effect, or another doubt; inactive = no such curve, though single readings can be large; an effect the other way counts as inactive or inconclusive.

SMILES	DT40 TDP1 CPT	RORg inh	VP16 counter	IL-1B inflam inh	DT40 TDP1 no CPT	LDHA block
CCCN1C(=O)c2[nH]nc(-c3ccccc3)c2C1c1cccc(O)c1 (stereo unspecified)	18µM	nt	nt	nt	23µM	i
C=CCOc1ccccc1CN1CCC(CO)(CCOc2ccccc2)CC1	?	i	i	?	18.4µM	i
Cc1cc2nnc(SCC(=O)Nc3cc(S(=O)(=O)N4CCOCC4)ccc3Cl)n2c2ccccc12	?	i	i	?	16µM	i
Cc1ccc(NC(=O)CSc2nc3ccc(NC(=O)c4cccc(Cl)c4)cc3s2)c(C)c1	?	nt	nt	nt	?	i
O=C1CC(c2cccc(Oc3ccccc3)c2)NC(=O)N1 (stereo unspecified)	i	i	i	i	i	i
O=C(NC1CCCC1)c1cc(S(=O)(=O)N2CCOCC2)c(Cl)cc1Cl	i	i	i	i	i	i
S=C(NCc1ccccc1)Nc1ccccc1I	nt	nt	nt	nt	nt	i
CC(C)CCNC(=O)C(=O)Nc1c2c(nn1-c1ccc(Cl)cc1)CSC2	25.9µM	nt	nt	nt	11.6µM	i
COc1cc(OC)c(NC(=O)C(=O)CC(=O)c2ccc(C)cc2C)cc1Cl	4.6µM	?	i[10 µM]	i	2.6µM	i
CC(C)C(Br)C(=O)Nc1ccc(F)cc1 (stereo unspecified)	nt	nt	nt	nt	nt	i
Cn1nnnc1SCCNCc1cc(Br)ccc1OCc1ccccc1Cl	23.1µM	nt	nt	nt	16.4µM	i
CCOC(=O)c1ccc(NC(=O)CCC(=O)N2Cc3ccccc3Oc3ncccc32)cc1	16.4µM	nt	nt	nt	20.6µM	i
CCOC(=O)[C@H]1[C@H]2COc3ccc(Cl)cc3[C@@H]2N2C(=O)c3cc(OC)ccc3NC(=O)[C@@]12C	?	nt	nt	i	23.1µM	i
Cn1nc(C(=O)N2CCCN(Cc3ccccc3)CC2)c2ccccc2c1=O	nt	nt	nt	nt	nt	i
Cc1cc(C(=O)O)cs1	nt	nt	nt	nt	nt	i
CSCCC(c1nc2ccccc2[nH]1)n1c(-c2cc(C(F)(F)F)cc(C(F)(F)F)c2)nc2ccccc21 (stereo unspecified)	?	nt	nt	i	16.4µM	i
Cc1nn2c(NCCN(C)C)cc(C(C)(C)C)nc2c1-c1ccc(F)cc1	nt	nt	nt	nt	nt	i
Cc1ccnc(SCc2cc(=O)c(OC(=O)c3ccc(Cl)c([N+](=O)[O-])c3)co2)n1	i	10µM	11.2µM	i	i	i
Cc1ccc(NC(=O)c2ccc3c(Cl)c4c(nc3c2)CCCC4)cc1F	nt	nt	nt	nt	nt	i
N/C(=C\C(=O)c1c(O)c(F)c(F)c(F)c1F)C(=O)O	nt	nt	nt	nt	nt	i
COc1cccc(CN2CCN(C(=S)NCc3ccc(Cl)cc3)CC2)c1	?	i	i	i	20.6µM	i
COc1ccc(N2CCN(C(=O)C3CCN(S(=O)(=O)c4cnc[nH]4)CC3)CC2)cc1	i	nt	nt	nt	i	i
O=C1C2=CC[C@H]3C(=O)N(C4CCCCC4)C(=O)[C@@H]3[C@@H]2[C@H](O)[C@@H]2O[C@H]12	nt	2µM	?	nt	nt	nt
COc1cc(OC)cc(C(=O)N2CCCC(c3nc(-c4ccc(C)o4)no3)C2)c1 (stereo unspecified)	i	i	i	i	?	i
Cc1ccc(NC(=S)NC2CC3CCCC(C2)N3Cc2ccco2)cc1 (stereo unspecified)	?	i	i	?	?	i
SMILES	DT40 TDP1 CPT	RORg inh	VP16 counter	IL-1B inflam inh	DT40 TDP1 no CPT	LDHA block
Cc1ccc(Cc2nc3ccccc3nc2SCC(=O)N2CCNC2=O)cc1	nt	nt	nt	nt	nt	i
Cc1ccc2[nH]c(CSc3nnc(NC(=O)c4ccccc4C)s3)cc(=O)c2c1	7.31µM	nt	nt	nt	5.8µM	i
COc1ccc(S(=O)(=O)N(CC(=O)NC(C)c2ccccc2)c2ccc(C)cc2)cc1OC (stereo unspecified)	?	nt	nt	nt	5.8µM	i
CC1CCCN(C(=O)c2cc3ccc(C(C)C)cc3[nH]2)C1 (stereo unspecified)	nt	nt	nt	nt	nt	i
CCN(CC)CCOC(=O)C(Cc1ccco1)Cc1cccc2ccccc12 (stereo unspecified)	?	nt	nt	-57.1	?	i
COc1cccc(OCCNCc2ccccc2)c1	?	i[1.91 µM]	i	i	18µM	i
COc1ccc2[nH]c3c(c2c1)CC(C)NC3=O (stereo unspecified)	?	i	i	?	7.3µM	i
CC1(C(=O)NCc2ccc3c(c2)OCO3)CCN1C(=O)CCc1ccc(Cl)cc1Cl (stereo unspecified)	20.6µM	nt	nt	i	14.6µM	i
Clc1ccc(-c2nc3c4ccccc4ccn3c2Cc2ccsc2)cc1	10µM	nt	nt	i	10µM	i
O=C(NC1CC1)c1ccc(Cn2cnc3ccccc3c2=O)cc1	nt	nt	nt	nt	nt	i
CCC1(c2ccccc2)NC(=O)N(Cc2coc(-c3cccs3)n2)C1=O (stereo unspecified)	nt	nt	nt	nt	nt	i
CC1=C(C(=O)N(C)C)CC(CC(=O)NC(c2ccccc2)c2ccccc2)C(=O)N1Cc1ccc(F)cc1 (stereo unspecified)	?	nt	nt	i	18µM	i
Cc1cc(-c2ccc(S(=O)(=O)N3CCCCC3)s2)on1	i	i	i	i	?	i
CN(C)S(=O)(=O)c1cccc(NC(=S)N/N=C/c2cc(Br)ccc2O)c1	2.59µM	i	i	-72.7	3.66µM	i
Cc1oc2cc(OCC(=O)N3CCCC3)ccc2c(=O)c1Oc1ccccc1	nt	nt	nt	nt	nt	i
c1ccc(CCNc2nc(-c3ccncc3)nc3ccccc23)cc1	20.6µM	?	i	i	18.4µM	i
O=C(c1ccccc1Br)N1CCC(CN2CCOCC2)CC1	nt	nt	nt	nt	nt	i
Cc1cccc(N2CCN(C(=O)Cn3ncc4c3-c3ccccc3OC4)CC2)c1C	18.4µM	nt	nt	nt	16.4µM	i
COc1ccccc1C(CNC(=O)CNC(=O)c1ccc(C)c(C)c1)N1CCCC1 (stereo unspecified)	i	nt	nt	i	i	i
COc1nn(-c2ccccc2)c(=O)c(Cl)c1Cl	5.2µM	?	11µM	-96	4.6µM	i
COc1ccc(-c2cc(OC(=O)c3ccccc3C)c3c(C)oc(C)c3c(=O)c2)cc1	?	nt	nt	nt	16µM	i
CC1=C(C(=O)N(C)C)CC(CC(=O)NCC2CCCCC2)C(=O)N1Cc1ccc(F)cc1 (stereo unspecified)	?	nt	nt	i	?	i
COc1ccc(C(=O)N2N=C(c3ccccc3)CC2c2ccc3nccnc3c2)cc1 (stereo unspecified)	nt	nt	nt	nt	nt	i
COc1ccc(NC(=O)/C(C#N)=C/c2c[nH]c3ccccc23)c(OC)c1	nt	nt	nt	nt	nt	i

Screening data: PubChem BioAssay, National Center for Advancing Translational Sciences (NCATS)
